Data taken from PubChem BioAssay AID1159580 (chemical genetic matrix, 2015).
Hit rate of the full screen: of about 5,500 compounds, about 2,000 (36%) were called active. Not shown: some 18% with an inconclusive outcome. Cut-off read from the data, not from the text of the source: active = normalized growth mostly below about 0.91 (no sharp cut-off); inconclusive = no clear call, values can overlap the other calls; inactive = mostly above about 0.92. This is one part of the list.

Assay: chemical genetic growth profiling, strain panel (AID 1159580);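 note: tested at 20 µM; growth read once vehicle control cultures reached saturation at 30 °C; 1 = growth at the plate median or of vehicle wells; lower values mean less growth of the strain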
Conditions: growth OD

Measured: normalized growth

COc1ccc2c(c1)[C@@]1(C)CCC(=O)C[C@H]1CC2
inactive: S. cerevisiae deletion strains, locus YAL013W, strain DEP1, active compounds read low 0.984 | S. cerevisiae deletion strains, locus YAL021C, strain ccr4, active compounds read low 0.989 | S. cerevisiae deletion strains, locus YAL026C, strain drs2, active compounds read low 0.982 | S. cerevisiae deletion strains, locus YAL030W, strain snc1, active compounds read low 0.959 | S. cerevisiae deletion strains, locus YBL061C, strain skt5, active compounds read low 0.989 | S. cerevisiae deletion strains, locus YBR009C, strain hhf1, active compounds read low 0.98 | S. cerevisiae deletion strains, locus YBR021W, strain FUR4, active compounds read low 0.969 | S. cerevisiae deletion strains, locus YBR023C, strain chs3, active compounds read low 0.98 | S. cerevisiae deletion strains, locus YBR171W, strain sec66, active compounds read low 0.93 | S. cerevisiae deletion strains, locus YBR229C, strain ROT2, active compounds read low 0.994 | S. cerevisiae deletion strains, locus YBR231C, strain swc5, active compounds read low 0.986 | S. cerevisiae deletion strains, locus YBR279W, strain paf1, active compounds read low 0.98 | S. cerevisiae deletion strains, locus YCL011C, strain gbp2, active compounds read low 0.961 | S. cerevisiae deletion strains, locus YCL016C, strain dcc1, active compounds read low 0.976 | S. cerevisiae deletion strains, locus YCL029C, strain bik1, active compounds read low 0.985 | S. cerevisiae deletion strains, locus YCL061C, strain MRC1, active compounds read low 0.949 | S. cerevisiae deletion strains, locus YCL069W, strain vba3, active compounds read low 0.963 | S. cerevisiae deletion strains, locus YCR088W, strain abp1, active compounds read low 0.978 | S. cerevisiae deletion strains, locus YDL005C, strain med2, active compounds read low 0.954 | S. cerevisiae deletion strains, locus YDL035C, strain GPR1, active compounds read low 1.01 | S. cerevisiae deletion strains, locus YDL040C, strain nat1, active compounds read low 0.969 | S. cerevisiae deletion strains, locus YDL074C, strain BRE1, active compounds read low 1.01 | S. cerevisiae deletion strains, locus YDL101C, strain DUN1, active compounds read low 1 | S. cerevisiae deletion strains, locus YDL134C, strain PPH21, active compounds read low 0.995 | S. cerevisiae deletion strains, locus YDL185W, strain tfp1, active compounds read low 0.977 | S. cerevisiae deletion strains, locus YDL192W, strain arf1, active compounds read low 0.98 | S. cerevisiae deletion strains, locus YDR001C, strain nth1, active compounds read low 0.973 | S. cerevisiae deletion strains, locus YDR069C, strain doa4, active compounds read low 0.963 | S. cerevisiae deletion strains, locus YDR101C, strain arx1, active compounds read low 0.985 | S. cerevisiae deletion strains, locus YDR137W, strain rgp1, active compounds read low 0.902 | S. cerevisiae deletion strains, locus YDR159W, strain sac3, active compounds read low 0.937 | S. cerevisiae deletion strains, locus YDR162C, strain NBP2, active compounds read low 1.01 | S. cerevisiae deletion strains, locus YDR195W, strain ref2 1.01 | S. cerevisiae deletion strains, locus YDR297W, strain sur2, active compounds read low 0.98 | S. cerevisiae deletion strains, locus YDR318W, strain mcm21, active compounds read low 0.975 | S. cerevisiae deletion strains, locus YDR334W, strain swr1, active compounds read low 0.94 | S. cerevisiae deletion strains, locus YDR335W, strain msn5, active compounds read low 0.967 | S. cerevisiae deletion strains, locus YDR388W, active compounds read low 0.978 | S. cerevisiae deletion strains, locus YDR392W, strain spt3, active compounds read low 0.938 | S. cerevisiae deletion strains, locus YDR502C, strain sam2, active compounds read low 0.951 | S. cerevisiae deletion strains, locus YEL003W, strain gim4, active compounds read low 0.942 | S. cerevisiae deletion strains, locus YEL037C, strain rad23, active compounds read low 0.97 | S. cerevisiae deletion strains, locus YEL061C, strain CIN8 (second series), active compounds read low 0.97 | S. cerevisiae deletion strains, locus YER015W, strain faa2, active compounds read low 0.973 | S. cerevisiae deletion strains, locus YER016W, strain bim1, active compounds read low 0.965 | S. cerevisiae deletion strains, locus YER110C, active compounds read low 0.958 | S. cerevisiae deletion strains, locus YER111C, strain swi4, active compounds read low 0.942 | S. cerevisiae deletion strains, locus YER155C, strain BEM2 (second series), active compounds read low 0.899 | S. cerevisiae deletion strains, locus YER155C, strain BEM2, active compounds read low 0.989 | S. cerevisiae deletion strains, locus YER167W, strain BCK2, active compounds read low 0.996 | S. cerevisiae deletion strains, locus YFR010W, strain ubp6, active compounds read low 0.992 | S. cerevisiae deletion strains, locus YGL078C, strain dbp3, active compounds read low 0.983 | S. cerevisiae deletion strains, locus YGL086W, strain mad1, active compounds read low 0.964 | S. cerevisiae deletion strains, locus YGL173C, strain kem1, active compounds read low 0.949 | S. cerevisiae deletion strains, locus YGL227W, strain vid30, active compounds read low 0.96 | S. cerevisiae deletion strains, locus YGL240W, strain doc1, active compounds read low 0.923 | S. cerevisiae deletion strains, locus YGL248W, strain PDE1, active compounds read low 0.998 | S. cerevisiae deletion strains, locus YGL253W, strain hxk2, active compounds read low 0.932 | S. cerevisiae deletion strains, locus YGR135W, strain pre9, active compounds read low 0.947 | S. cerevisiae deletion strains, locus YGR252W, strain gcn5, active compounds read low 0.933 | S. cerevisiae deletion strains, locus YHR013C, strain ard1, active compounds read low 0.966 | S. cerevisiae deletion strains, locus YHR027C, strain rpn1, active compounds read low 0.965 | S. cerevisiae deletion strains, locus YHR079C, strain IRE1 (second series), active compounds read low 0.977 | S. cerevisiae deletion strains, locus YHR094C, strain hxt1, active compounds read low 0.968 | S. cerevisiae deletion strains, locus YHR129C, strain ARP1, active compounds read low 0.992 | S. cerevisiae deletion strains, locus YHR142W, strain chs7, active compounds read low 0.954 | S. cerevisiae deletion strains, locus YHR200W, strain rpn10, active compounds read low 0.971 | S. cerevisiae deletion strains, locus YIL066C, strain RNR3, active compounds read low 1.01 | S. cerevisiae deletion strains, locus YIL073C, strain SPO22, active compounds read low 0.964 | S. cerevisiae deletion strains, locus YIL125W, strain kgd1, active compounds read low 0.994 | S. cerevisiae deletion strains, locus YIR030C, strain dcg1, active compounds read low 0.974 | S. cerevisiae deletion strains, locus YJL092W, strain hpr5, active compounds read low 0.948 | S. cerevisiae deletion strains, locus YJL095W, strain BCK1 (second series), active compounds read low 0.959 | S. cerevisiae deletion strains, locus YJL095W, strain BCK1, active compounds read low 0.958 | S. cerevisiae deletion strains, locus YJL115W, strain asf1, active compounds read low 0.936 | S. cerevisiae deletion strains, locus YJL129C, strain trk1, active compounds read low 0.973 | S. cerevisiae deletion strains, locus YJL134W, strain LCB3, active compounds read low 0.995 | S. cerevisiae deletion strains, locus YJL154C, strain vps35, active compounds read low 0.958 | S. cerevisiae deletion strains, locus YJL164C, strain tpk1, active compounds read low 0.972 | S. cerevisiae deletion strains, locus YJL166W, strain qcr8, active compounds read low 0.96 | S. cerevisiae deletion strains, locus YJL168C, strain set2, active compounds read low 0.951 | S. cerevisiae deletion strains, locus YJL187C, strain SWE1 (second series), active compounds read low 0.998 | S. cerevisiae deletion strains, locus YKL009W, strain mrt4, active compounds read low 0.997 | S. cerevisiae deletion strains, locus YKL068W, active compounds read low 0.993 | S. cerevisiae deletion strains, locus YKL085W, strain MDH1 (second series), active compounds read low 0.986 | S. cerevisiae deletion strains, locus YKL085W, strain MDH1, active compounds read low 0.986 | S. cerevisiae deletion strains, locus YKL160W, strain elf1, active compounds read low 0.977 | S. cerevisiae deletion strains, locus YKL190W, strain CNB1, active compounds read low 0.994 | S. cerevisiae deletion strains, locus YKR001C, strain vps1, active compounds read low 0.953 | S. cerevisiae deletion strains, locus YKR026C, strain gcn3, active compounds read low 0.976 | S. cerevisiae deletion strains, locus YKR091W, strain srl3, active compounds read low 0.968 | S. cerevisiae deletion strains, locus YLL001W, strain dnm1, active compounds read low 0.951 | S. cerevisiae deletion strains, locus YLL026W, active compounds read low 0.964 | S. cerevisiae deletion strains, locus YLL041C, strain sdh2, active compounds read low 0.98 | S. cerevisiae deletion strains, locus YLR027C, strain aat2, active compounds read low 0.968 | S. cerevisiae deletion strains, locus YLR039C, strain RIC1, active compounds read low 0.96 | S. cerevisiae deletion strains, locus YLR058C, strain SHM2, active compounds read low 0.995 | S. cerevisiae deletion strains, locus YLR102C, strain apc9, active compounds read low 0.985 | S. cerevisiae deletion strains, locus YLR221C, strain rsa3, active compounds read low 0.969 | S. cerevisiae deletion strains, locus YLR258W, strain gsy2, active compounds read low 0.967 | S. cerevisiae deletion strains, locus YLR262C, strain YPT6 (second series), active compounds read low 0.969 | S. cerevisiae deletion strains, locus YLR262C, strain YPT6, active compounds read low 0.973 | S. cerevisiae deletion strains, locus YLR268W, strain sec22, active compounds read low 0.965 | S. cerevisiae deletion strains, locus YLR320W, strain mms22, active compounds read low 0.966 | S. cerevisiae deletion strains, locus YLR342W, strain FKS1, active compounds read low 0.969 | S. cerevisiae deletion strains, locus YLR357W, strain rsc2, active compounds read low 0.947 | S. cerevisiae deletion strains, locus YLR370C, strain arc18, active compounds read low 0.953 | S. cerevisiae deletion strains, locus YLR371W, strain rom2, active compounds read low 0.98 | S. cerevisiae deletion strains, locus YLR384C, strain iki3, active compounds read low 0.969 | S. cerevisiae deletion strains, locus YLR418C, strain cdc73, active compounds read low 0.956 | S. cerevisiae deletion strains, locus YML016C, strain PPZ1, active compounds read low 0.989 | S. cerevisiae deletion strains, locus YML032C, strain rad52, active compounds read low 0.988 | S. cerevisiae deletion strains, locus YML120C, strain ndi1, active compounds read low 0.953 | S. cerevisiae deletion strains, locus YML124C, strain tub3, active compounds read low 0.976 | S. cerevisiae deletion strains, locus YMR058W, strain fet3, active compounds read low 0.948 | S. cerevisiae deletion strains, locus YMR078C, strain ctf18, active compounds read low 0.965 | S. cerevisiae deletion strains, locus YMR125W, strain sto1, active compounds read low 0.97 | S. cerevisiae deletion strains, locus YMR129W, active compounds read low 0.994 | S. cerevisiae deletion strains, locus YMR205C, strain PFK2, active compounds read low 0.976 | S. cerevisiae deletion strains, locus YMR223W, strain ubp8, active compounds read low 0.98 | S. cerevisiae deletion strains, locus YMR231W, strain pep5, active compounds read low 0.968 | S. cerevisiae deletion strains, locus YMR307W, strain GAS1, active compounds read low 1 | S. cerevisiae deletion strains, locus YNL067W, strain RPL9B, active compounds read low 0.975 | S. cerevisiae deletion strains, locus YNL071W, strain lat1, active compounds read low 0.955 | S. cerevisiae deletion strains, locus YNL153C, strain GIM3, active compounds read low 0.995 | S. cerevisiae deletion strains, locus YNL233W, strain BNI4, active compounds read low 0.959 | S. cerevisiae deletion strains, locus YNL248C, strain rpa49, active compounds read low 1.03 | S. cerevisiae deletion strains, locus YNL250W, strain rad50, active compounds read low 0.968 | S. cerevisiae deletion strains, locus YNL271C, strain bni1, active compounds read low 0.97 | S. cerevisiae deletion strains, locus YNL298W, strain CLA4, active compounds read low 0.976 | S. cerevisiae deletion strains, locus YNL307C, strain MCK1, active compounds read low 0.963 | S. cerevisiae deletion strains, locus YNL322C, strain KRE1 (second series), active compounds read low 0.964 | S. cerevisiae deletion strains, locus YNL322C, strain KRE1, active compounds read low 0.989 | S. cerevisiae deletion strains, locus YNR049C, strain mso1, active compounds read low 0.932 | S. cerevisiae deletion strains, locus YNR052C, strain pop2, active compounds read low 0.971 | S. cerevisiae deletion strains, locus YOL012C, strain htz1 1.7 | S. cerevisiae deletion strains, locus YOL147C, strain pex11, active compounds read low 0.967 | S. cerevisiae deletion strains, locus YOR001W, strain rrp6, active compounds read low 0.97 | S. cerevisiae deletion strains, locus YOR061W, strain CKA2, active compounds read low 1 | S. cerevisiae deletion strains, locus YOR069W, strain VPS5, active compounds read low 0.989 | S. cerevisiae deletion strains, locus YOR070C, strain gyp1, active compounds read low 0.97 | S. cerevisiae deletion strains, locus YOR080W, strain dia2, active compounds read low 0.956 | S. cerevisiae deletion strains, locus YOR083W, strain WHI5, active compounds read low 0.969 | S. cerevisiae deletion strains, locus YOR106W, strain vam3, active compounds read low 1 | S. cerevisiae deletion strains, locus YOR136W, strain idh2, active compounds read low 0.98 | S. cerevisiae deletion strains, locus YOR144C, strain elg1, active compounds read low 0.975 | S. cerevisiae deletion strains, locus YOR184W, strain ser1, active compounds read low 0.92 | S. cerevisiae deletion strains, locus YOR265W, strain rbl2, active compounds read low 0.973 | S. cerevisiae deletion strains, locus YOR270C, strain vph1, active compounds read low 0.997 | S. cerevisiae deletion strains, locus YOR290C, strain snf2, active compounds read low 0.957 | S. cerevisiae deletion strains, locus YOR316C, strain cot1, active compounds read low 0.974 | S. cerevisiae deletion strains, locus YPL051W, strain arl3, active compounds read low 0.985 | S. cerevisiae deletion strains, locus YPL078C, strain atp4, active compounds read low 0.95 | S. cerevisiae deletion strains, locus YPL106C, strain sse1, active compounds read low 0.928 | S. cerevisiae deletion strains, locus YPL240C, strain hsp82, active compounds read low 0.977 | S. cerevisiae deletion strains, locus YPR119W, strain clb2, active compounds read low 0.974 | S. cerevisiae deletion strains, locus YPR141C, strain kar3, active compounds read low 0.976 | S. cerevisiae deletion strains, locus YPR163C, strain tif3, active compounds read low 0.973 | S. cerevisiae deletion strains, locus YPR167C, strain met16, active compounds read low 0.974 | S. cerevisiae deletion strains, strain wtn01, active compounds read low 0.972 | S. cerevisiae strains, strain wild type, active compounds read low 1.01
